Results reported in PubChem BioAssay (NCI).
Compounds without any hit were thinned out: in the full panel of roughly 79,000, 15% have a hit. Activity calls are given as the source filed them. Rule as the data show it: active = growth inhibition above about 70%; inactive = the rest.

Columns and labels:
[1] = NCI Yeast Anticancer Drug Screen. Data for the rad52 strain (AID 147);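 also: 0% = growth of vehicle-treated control cultures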; conditions: S. cerevisiae rad52 mutant growth inhibition, hits give high values
Procedure, shortened: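 DNA repair-defective yeast; compound exposure; growth scored against vehicle controls.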

[2] = NCI Yeast Anticancer Drug Screen. Data for the wt1 strain (AID 149);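 also: 0% = growth of vehicle-treated wt1 cultures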; conditions: S. cerevisiae wt1 strain (SPY 50644) growth inhibition, hits give high values
Procedure, shortened: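 Using yeast strain wt1, compound-induced growth inhibition was determined against vehicle-treated cultures.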

[3] = NCI Yeast Anticancer Drug Screen. Data for the rad50EPP+ strain (AID 151);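 also: 0% = growth of vehicle-treated control cultures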; conditions: S. cerevisiae rad50 mutant strain, hits give high values
Procedure, shortened: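 rad50EPP+ yeast treated with test compounds. Readout: growth vs vehicle control.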

[4] = NCI Yeast Anticancer Drug Screen. Data for the mgt1 strain (AID 153); conditions: S. cerevisiae mgt1 mutant growth inhibition, hits give high values
Procedure, shortened: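 Growth inhibition relative to vehicle controls was scored for the mgt1 yeast strain after compound exposure.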

[5] = NCI Yeast Anticancer Drug Screen. Data for the rad50 strain (AID 155);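 also: 0% = growth of vehicle-only cultures of the same strain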; conditions: S. cerevisiae rad50 strain growth inhibition, hits give high values
Procedure, shortened: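 Relative growth inhibition (compound vs vehicle) was measured in yeast with a defined repair-gene alteration.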

[6] = NCI Yeast Anticancer Drug Screen. Data for the mec2-1 strain (AID 157); conditions: S. cerevisiae mec2-1 strain, hits give high values
Procedure, shortened: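 Growth inhibition is read against vehicle-treated controls after compound exposure of the mec2-1 yeast strain, which is defective in DNA damage repair or cell cycle control.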

[7] = NCI Yeast Anticancer Drug Screen. Data for the rad14 strain (AID 159);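 also: 0% = growth of vehicle-treated control cultures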; conditions: S. cerevisiae rad14 strain growth inhibition, hits give high values
Procedure, shortened: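 Screen for anticancer potential: a yeast strain altered in DNA damage repair is grown with compound, and reduced growth is quantified against vehicle controls.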

[8] = NCI Yeast Anticancer Drug Screen. Data for the sgs1 mgt1 strain (AID 161);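 also: 0% = growth of cultures given vehicle only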; conditions: S. cerevisiae sgs1 mgt1 strain, hits give high values
Procedure, shortened: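 Compounds are added to genetically altered yeast, and growth is compared with cultures given vehicle alone to give percent inhibition.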

[9] = NCI Yeast Anticancer Drug Screen. Data for the CLN2oe strain (AID 163);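 also: 0% = growth of vehicle-only control cultures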; conditions: S. cerevisiae CLN2oe strain, hits give high values
Procedure, shortened: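 Compound-treated yeast; growth vs vehicle ctrl = % inhibition. Genetically altered strain (cell-cycle control).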

[10] = NCI Yeast Anticancer Drug Screen. Data for the cln2 rad14 strain (AID 165);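 also: 0% = growth equal to vehicle treated cultures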; conditions: S. cerevisiae cln2 rad14 strain, hits give high values
Procedure, shortened: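 Growth inhibition, relative to vehicle-treated controls, is the read-out. The test organism is a yeast strain with defined genetic alterations, cln2 rad14.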

[11] = NCI Yeast Anticancer Drug Screen. Data for the bub3 strain (AID 167); conditions: S. cerevisiae bub3 mutant strain, hits give high values
Procedure, shortened: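 Screening used yeast with an engineered genetic alteration affecting cell cycle control. Compound-exposed cultures were compared with vehicle cultures, and reduced growth was taken as inhibition.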

[12] = NCI Yeast Anticancer Drug Screen. Data for the wt2 strain (AID 169);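 also: 0% = growth of vehicle-treated yeast cultures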; conditions: S. cerevisiae wt2 strain growth inhibition, hits give high values
Procedure, shortened: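 Compound exposure of yeast; growth compared with vehicle controls; inhibition reported.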

[13] = NCI Yeast Anticancer Drug Screen. Data for the mlh1 strain (AID 171);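 also: 0% = growth of vehicle-treated control cultures of the same strain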; conditions: S. cerevisiae mlh1 strain growth inhibition, hits give high values
Procedure, shortened: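 Compounds are applied to a genetically altered yeast strain, and its growth is compared with that of vehicle-treated cultures to give percent inhibition.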

[14] = NCI Yeast Anticancer Drug Screen. Data for the sgs1 strain (AID 173);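 also: 0% = growth of vehicle-only control cultures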; conditions: S. cerevisiae sgs1 mutant, hits give high values
Procedure, shortened: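 Compounds applied to genetically altered yeast; growth compared with vehicle-treated cultures to give % inhibition.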

[15] = NCI Yeast Anticancer Drug Screen. Data for the mlh1 rad18 strain (AID 175); conditions: S. cerevisiae mlh1 rad18 strain growth inhibition, hits give high values
Procedure, shortened: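 Cells of a genetically altered yeast strain, deficient in DNA damage repair, were treated with compound. Their growth was then compared with that of vehicle-treated cultures to give inhibition.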

[16] = NCI Yeast Anticancer Drug Screen. Data for the rad18 strain (AID 177); conditions: S. cerevisiae rad18 mutant growth inhibition, hits give high values
Procedure, shortened: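 Compounds are applied to a repair-deficient yeast strain, and growth is compared with that of vehicle-treated cultures to give percent inhibition.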

[17] = at 5.0 µM (retest, dose inferred, filed as 0.5)
[18] = at 50.0 µM (retest, dose inferred, filed as 5.0)

Measured: growth inhibition

CC1=C(N2CC2)C(=O)c2ccccc2C1=O
inactive: [1]; at 1.2 µM 1% | [1]; at 3.7 µM 11% | [1]; at 11.0 µM 22% | [1]; at 33.0 µM 69% | [2]; at 1.2 µM -5% | [2]; at 3.7 µM -6% | [2]; at 11.0 µM -6% | [2]; at 33.0 µM -2% | [2]; at 100.0 µM 41% | [3]; at 1.2 µM 5% | [3]; at 3.7 µM 16% | [3]; at 11.0 µM 48% | [4]; at 1.2 µM 0% | [4]; at 3.7 µM -49% | [4]; at 11.0 µM 2% | [4]; at 33.0 µM 13% | [4]; at 100.0 µM 36% | [5]; at 1.2 µM 1% | [5]; at 3.7 µM 1% | [5]; [17] -103% | [5]; at 11.0 µM 23% | [5]; at 50.0 µM 53.7% | [6]; at 1.2 µM 4% | [6]; at 3.7 µM 3% | [6]; [17] -46% | [6]; at 11.0 µM 6% | [6]; at 33.0 µM 11% | [6]; [18] 4% | [6]; at 50.0 µM 19.8% | [6]; at 100.0 µM 49% | [7]; at 1.2 µM 2% | [7]; at 3.7 µM 3% | [7]; at 11.0 µM 14% | [7]; at 33.0 µM 32% | [8]; [17] -41% | [8]; at 50.0 µM 43% | [9]; at 1.2 µM -1% | [9]; at 3.7 µM 0% | [9]; at 11.0 µM 0% | [9]; at 33.0 µM 2% | [9]; at 100.0 µM 39% | [10]; [17] -60% | [10]; [18] 48% | [10]; at 50.0 µM -6.55% | [11]; at 1.2 µM -3% | [11]; at 3.7 µM -2% | [11]; [17] -64% | [11]; at 11.0 µM 2% | [11]; at 33.0 µM 16% | [11]; [18] 16% | [11]; at 50.0 µM -8.05% | [11]; at 100.0 µM 66% | [12]; at 1.2 µM 0% | [12]; at 3.7 µM 1% | [12]; at 11.0 µM 2% | [12]; at 33.0 µM 0% | [12]; at 100.0 µM 34% | [13]; at 1.2 µM 7% | [13]; at 3.7 µM -3% | [13]; at 11.0 µM 2% | [13]; at 33.0 µM 9% | [13]; at 100.0 µM 64% | [14]; at 1.2 µM 0% | [14]; at 3.7 µM 10% | [14]; at 11.0 µM 36% | [14]; at 33.0 µM 67% | [15]; [17] -99% | [15]; [18] 65% | [15]; at 50.0 µM 46.2% | [16]; at 1.2 µM 36%
active: [1]; at 100.0 µM 97% | [3]; at 33.0 µM 79% | [3]; at 100.0 µM 96% | [5]; at 33.0 µM 70% | [5]; [18] 84% | [5]; at 100.0 µM 97% | [7]; at 100.0 µM 92% | [8]; [18] 72% | [14]; at 100.0 µM 96% | [16]; at 3.7 µM 72% | [16]; at 11.0 µM 91% | [16]; at 33.0 µM 96% | [16]; at 100.0 µM 98%

O=c1oc2ccccc2c(O)c1C(c1ccc2ccccc2c1)c1c(O)c2ccccc2oc1=O
inactive: [1]; at 1.2 µM -8% | [1]; at 3.7 µM 12% | [1]; at 11.0 µM 21% | [1]; at 33.0 µM 64% | [2]; at 1.2 µM -10% | [2]; at 3.7 µM 4% | [2]; at 11.0 µM 1% | [2]; at 33.0 µM 50% | [3]; at 1.2 µM 6% | [3]; at 3.7 µM 41% | [3]; at 11.0 µM 51% | [3]; at 33.0 µM 50% | [3]; at 100.0 µM 46% | [4]; at 1.2 µM 17% | [4]; at 3.7 µM 17% | [4]; at 11.0 µM 33% | [5]; at 1.2 µM 12% | [5]; at 3.7 µM 10% | [5]; [17] 47% | [5]; at 11.0 µM 17% | [5]; at 33.0 µM 58% | [6]; at 1.2 µM 10% | [6]; at 3.7 µM 15%
active: [1]; at 100.0 µM 97% | [2]; at 100.0 µM 98% | [4]; at 33.0 µM 83% | [4]; at 100.0 µM 98% | [5]; [18] 93% | [5]; at 50.0 µM 73.7% | [5]; at 100.0 µM 97%
